Screening data as filed in PubChem BioAssay.
LASV entry inh: inhibitors of Lassa virus binding or cell entry; Lassa virus pseudotype entry inhibition, cell reporter; Potency, µM (series often up to 37.9 µM), hits mostly inhibitors; 300,000 tested, 1.2% active; AID 540256; calls by dose curve; tested in HEK293 cells; further: nearly all actives have a fitted effect of over 50% in size
VACV mCherry inh: inhibitors of vaccinia virus infection (mCherry reporter signal) | 310,000 tested, 0.63% active | AID 720579 | Vaccinia virus mCherry reporter infection, fluorescence | Potency, µM (titrated, usually from 36.5 µM), most hits filed as inhibitors; calls by dose curve; tested in A549 cells; further: nearly all actives have a fitted effect of over 35% in size
HCMV inh: human cytomegalovirus inhibition; HFF cells, HCMV-luciferase reporter, 72 h; active compounds read low; activity change, negative = inhibition, % at 57.5 µM; 410,000 tested, 4.5% active; in the data active means activity change below about -60%; inconclusive means no clear call, values can overlap the other calls; inactive means above about -39%
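Two-dose cell screen: HFF monolayers treated with compounds and infected with luciferase-expressing HCMV at 1 PFU/cell, 72 h at 37C, then lysed for luciferase measurement.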
Vaccinia Venus: vaccinia inhibition (Venus reporter) | Vaccinia virus Venus reporter expression, fluorescence | Potency, µM (series often up to 36.5 µM), usual class: inhibitors | 330,000 tested, 0.46% active | AID 720580; calls by dose curve; tested in A549 cells; further: nearly all actives have a fitted effect of over 30% in size
Marburg entry inh: blocks Marburg virus binding to or entry into cells; 300,000 tested, 1.8% active; Potency, µM (top dose mostly 37.8 µM), hits mostly inhibitors; AID 540276; Marburg virus pseudotyped entry inhibition, cell reporter; calls by dose curve; tested in HEK293 cells
FMDV inh: foot and mouth disease virus antiviral activity. FMDV antiviral cell-based qHTS. Potency, µM (series often up to 57.9 µM), actives largely listed as inhibitors. 410,000 tested, 1.2% active. AID 1159524; calls by dose curve; tested in HEK293T cells; further: read-out not given here; nearly all actives have a fitted effect of over 45% in size
A number is an active result; i = inactive; ? = inconclusive; nt = no result shown; + = active, no number; ! = a repeat was not active. An excerpt weighted towards active compounds, which were near 6.5% of everything screened.

SMILES	LASV entry inh	VACV mCherry inh	HCMV inh	Vaccinia Venus	Marburg entry inh	FMDV inh
COC(=O)CC/C(C)=N\Nc1ccc([N+](=O)[O-])cc1[N+](=O)[O-]	i	nt	-103	nt	?	i
CC(=O)Nc1ccc(NC(=O)C2(c3cccs3)CCOCC2)cc1	?	i	+	i	nt	i
C#CCNC(=O)C1=C[C@H](c2csc3ccccc23)C[C@H](OCCCCO)O1	nt	i	i	i	nt	i
CCC1CN(C(=O)NCc2ccc(C)cc2)c2cc(C)ccc2O1 (centres undefined)	?	i	-75!	i	nt	i
CCCCN(CC)CCCNC(=O)c1cc2c(=O)[nH]c3ccccc3c2s1	i	i	?	i	7.08µM	i
CCN1CCC(Nc2ccnc3cc(Cl)ccc23)CC1	i	i	-90	i	13µM	i
Cc1cc(NN=Cc2ccccn2)nc2c(C)cccc12	nt	nt	i	nt	nt	nt
COc1ccc(Nc2cc3c(cn2)nc(-c2ccc(OC)c(OC)c2)n3C)cn1	nt	nt	i	nt	nt	nt
CN(c1ccccc1)c1ccc(/C=C/[N+](=O)[O-])cc1	?	i	-99	i	?	16µM
CCN(CC)c1ccc2cc(-c3nc4ccccc4[nH]3)c(=O)oc2c1	?	i	nt	i	?	4.47µM
COc1ccc(/C=C/C(=O)Nc2ccccc2)cc1OC	i	i	i	i	i	i
Cc1nn(C)c(C)c1NC(=O)CCl	11µM	?	-70	?	i	i
O=C(c1ccccc1F)n1c2c(c3ccccc31)CCCC2	nt	nt	i	nt	nt	i
COCc1ccc(CN2CCOc3ccc(C4=Cc5ccccc5C4)cc3C2)o1	nt	i	nt	i	nt	i
O=C(O)c1ccsc1Cc1cccs1	nt	i	i	i	nt	i
CC1CCCC(NC(=O)CCC(=O)N2CCOc3ccccc32)C1C (centres undefined)	nt	nt	i	nt	nt	i
Cc1nn(CCC(=O)NCc2ccc(Cl)cc2)c(=O)c2nn(-c3ccccc3)c(C)c12	i	i	i	i	nt	?
O=C(OCCOCCOC(=O)Oc1ccccc1)Oc1ccccc1	?	i	i	i	i	i
COc1ccc(/C=C(/C(=O)c2cccs2)N2C=CC=CC2=C(C#N)C#N)cc1	nt	nt	-60.1	nt	i	i
COc1cc(NC(=O)c2cccc(S(=O)(=O)N3CCCCC3)c2)cc(OC)c1OC	nt	nt	i	nt	nt	?
CC(=O)[C@@]1(O)CC[C@H]2[C@@H]3C=C(Cl)C4=CC(=O)[C@@H]5C[C@@H]5[C@]4(C)[C@H]3CC[C@@]21C	nt	i	nt	i	nt	i
C=C(C)Cc1c(C)c(C#N)c2[nH]c3ccccc3n2c1=O	?	i	-66.0	i	12.6µM	?
Cc1ccc(-c2cc(C(=O)N3CCC(C)CC3)c3ccccc3n2)cc1	nt	nt	-71	nt	nt	i
CCc1ccccc1Nc1nc(N)nc(COC(=O)CCC(=O)c2ccc(F)cc2)n1	10µM	i	nt	i	?	i
CCOc1cc2c(cc1OCC)C(CC(=O)OC)N(C(=O)Nc1cc(OC)ccc1OC)CC2 (centres undefined)	i	i	i	i	nt	?
SMILES	LASV entry inh	VACV mCherry inh	HCMV inh	Vaccinia Venus	Marburg entry inh	FMDV inh
Cc1ccc(NC(=O)Cn2c(O)c(N=NC(=O)c3ccncc3)c3ccccc32)cc1	i	i	nt	i	?	i
CN(C)CCCn1c(SCC(=O)Nc2nc(-c3cccc(Br)c3)cs2)nc2ccccc2c1=O	?	i	?	i	11.2µM	i
CCC(=O)C1=C(c2ccccc2)N(C(=O)CC)n2c(nnc2C2CCCCC2)S1	i	i	i	i	nt	i
COc1ccc2c3c(n(C)c2c1)[C@@H](CO)N(S(C)(=O)=O)CC31CCN(C(=O)C2CCCC2)CC1	nt	nt	i	nt	nt	nt
CNS(=O)(=O)c1cccc(C(=O)OCC(=O)c2cc(C)n(CC3CCCO3)c2C)c1 (centres undefined)	12.6µM	i	i	i	?	i
CCC(/C=C1\Sc2ccc(OC)cc2N1CC)=C\c1sc2ccc(OC)cc2[n+]1CCCS(=O)(=O)[O-]	?	nt	i	nt	?	18µM
CCCN1CCN(CCCNC(=O)c2ccc3c(c2)sc2nc(-c4ccc(OC)cc4)cn23)CC1	i	4.47µM	nt	?	nt	i
COc1ccc(/C=C/CN2CCCC(CO)(Cc3cccc(Cl)c3)C2)cc1 (centres undefined)	10µM	i	i	?	6.3µM	i
CCOC(=O)CCCNC(=O)N[C@H]1CC[C@@]23CCCN2C(=O)CCC[C@H]3C1Cc1ccccc1 (some centres undefined)	nt	nt	i	nt	nt	nt
O=C(O)C1C2CCC1C(O)C2 (centres undefined)	nt	i	i	i	nt	i
Cc1cc(C)nc(NC(=NCCc2c[nH]c3ccccc23)NC(=O)Nc2ccc(Cl)c(Cl)c2)n1	i	i	i	i	?	i
COc1cc(C(C)=O)ccc1COc1ccc(C(=O)OCC(=O)NC2CCS(=O)(=O)C2)cc1OC (centres undefined)	i	i	i	i	i	i
CC(CCc1ccc(O)cc1)N1CCOc2c(O)cc(-c3nc4ccccc4s3)cc2C1 (centres undefined)	nt	?	nt	i	nt	i
COC(=O)c1ccc(-c2nc3ccccc3[nH]2)cc1	7.31µM	i	i	i	1.84µM	i
Cc1ccc(S(=O)(=O)N2CCN(c3nc(-n4c(=O)[nH]c5ccccc54)nc4ccccc34)CC2)cc1	nt	i	nt	i	nt	nt
CN(C(=O)C=Cc1ccccc1)c1ccccc1	i	i	-101	i	i	i
O=c1cccc2n1Cc1cc3ccccc3nc1-2	?	i	i	i	i	i
COC(=O)NC(CC(C)=O)c1ccccc1 (centres undefined)	nt	nt	nt	nt	i	nt
NNC(=O)c1cccc(COc2ccccc2Br)c1	?	i	i	i	?	i
COc1ccc(C2(O)CC3CCC(C2)N3c2cc(C)nc(-c3ccccc3)n2)cc1 (centres undefined)	i	i	i	i	12µM	?
O=C(NCc1ccc(F)c(F)c1)c1ccc(-c2ccc(F)c(F)c2)c2ccoc12	nt	i	i	i	nt	i
CC(=O)Oc1ccc(C(=O)Nc2ccccc2NC(=O)c2ccc(OC(C)=O)cc2)cc1	nt	nt	i	nt	nt	i
CCOc1ccc(CCN2C(=O)C(=O)N([C@@H](CC(C)C)CN3CCC[C@H]3CN3C(=O)C(=O)NC[C@@H]3Cc3ccccc3)C[C@@H]2Cc2ccccc2)cc1	nt	?	i	i	nt	?
CCc1ccccc1NC(=O)CN1CCN(C(=O)CNC(=O)c2ccc(N3CCCC3=O)cc2)CC1	i	i	i	i	?	i
Cc1ccccc1N1C(=O)c2ccccc2C1O (centres undefined)	nt	nt	i	nt	nt	i
Cc1cc(Nc2ccccc2Cl)c2ccccc2n1	?	i	-73.4	i	?	?
COC(=O)c1cc2sccc2n1Cc1nc(-c2ccc(OC)cc2)oc1C	?	i	-61	i	?	nt
COCCNC(=O)Cc1c(C)c2c(cc(C)c3c(C(C)(C)C)coc32)oc1=O	?	?	-61	?	?	?
Cc1ccc(S(=O)(=O)c2nc(S(=O)(=O)c3ccccc3)sc2NCCCOC(C)C)cc1	i	i	i	i	3.98µM	i
O=C(CSc1nnc2c(n1)[nH]c1ccccc12)Nc1cccc(S(=O)(=O)N2CCOCC2)c1	nt	nt	i	nt	nt	?
